According to PubChem BioAssay (NCI):
Where “and” joins values, the source holds several entries; their conditions need not be identical. Equal values may be shown once. Compounds without any hit were thinned out: in the full panel of roughly 83,000, 20% have a hit.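 Percent growth is the endpoint: 0 to 100 indicates growth inhibition (40 means 60% inhibition), 0 means no net growth, and negative values indicate cell death.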 Some structures have more than one record in an assay (separate samples or runs), and their calls can disagree. Calls of active or inactive are those of the source. How the source made its calls: active means growth percent below 10; inactive means the rest.

Columns and labels:
Experiment in all cases: NCI-60 one-dose screen, 48 h (100 = growth as untreated, 0 = no growth, -100 = all killed)
Conditions in all cases: 10 µM unless noted
SK-MEL-2 melanoma = system: SK-MEL-2 melanoma
EKVX NSCLC = system: EKVX NSCLC
SN12C renal = system: SN12C renal
UO-31 renal = system: UO-31 renal
TK-10 renal = system: TK-10 renal
ACHN renal = system: ACHN renal
CAKI-1 renal = system: CAKI-1 renal
A498 renal = system: A498 renal
MOLT-4 leukemia = system: MOLT-4 leukemia
SR leukemia = system: SR leukemia
RPMI-8226 leukemia = system: RPMI-8226 leukemia
OVCAR-8 ovarian = system: OVCAR-8 ovarian
OVCAR-5 ovarian = system: OVCAR-5 ovarian
OVCAR-4 ovarian = system: OVCAR-4 ovarian
IGROV1 ovarian = system: IGROV1 ovarian
OVCAR-3 ovarian = system: OVCAR-3 ovarian
HS 578T breast = system: HS 578T breast
NCI/ADR-RES ovarian = system: NCI/ADR-RES ovarian
SK-OV-3 ovarian = system: SK-OV-3 ovarian
CCRF-CEM leukemia = system: CCRF-CEM leukemia

Row | Structure (SMILES) | growth (SK-MEL-2 melanoma) | growth (EKVX NSCLC) | growth (SN12C renal) | growth (UO-31 renal) | growth (TK-10 renal) | growth (ACHN renal) | growth (CAKI-1 renal) | growth (A498 renal) | growth (MOLT-4 leukemia) | growth (SR leukemia) | growth (RPMI-8226 leukemia) | growth (OVCAR-8 ovarian) | growth (OVCAR-5 ovarian) | growth (OVCAR-4 ovarian) | growth (IGROV1 ovarian) | growth (OVCAR-3 ovarian) | growth (HS 578T breast) | growth (NCI/ADR-RES ovarian) | growth (SK-OV-3 ovarian) | growth (CCRF-CEM leukemia)
1 | Oc1c(Cl)cc(Cl)cc1Sc1cc(Cl)cc(Cl)c1O | -21.7% (active) and -41% (active) and 79.7% (inactive) | 50% (inactive) and 23.4% (inactive) and 89% (inactive) | 26.8% (inactive) and -26.6% (active) and 72.8% (inactive) | 73.2% (inactive) and 36.9% (inactive) and 85.2% (inactive) | 46.9% (inactive) and -11.2% (active) and 87.2% (inactive) | 15.2% (inactive) and 105% (inactive) | 17.9% (inactive) and 11.7% (inactive) and 62.8% (inactive) | 54.4% (inactive) and 42.3% (inactive) and 69.5% (inactive) | 38.7% (inactive) and 16.2% (inactive) and 91% (inactive) | 42.1% (inactive) and 77.1% (inactive) and 107% (inactive) | 11.8% (inactive) and -29% (active) and 41.3% (inactive) | 31.7% (inactive) and 2.65% (active) and 71.7% (inactive) | 49.9% (inactive) and 102% (inactive) | 78.1% (inactive) and 38.2% (inactive) and 93.3% (inactive) | 56.5% (inactive) and 33.3% (inactive) and 73.7% (inactive) | 47.1% (inactive) and 11.6% (inactive) and 76.5% (inactive) | 47.9% (inactive) and 53.5% (inactive) and 78.2% (inactive) | 15.8% (inactive) and 10.8% (inactive) and 82.7% (inactive) | – | –
2 | c1ccc2c(CC3=NCCN3)cccc2c1 | 132% (inactive) and 110% (inactive) | 113% (inactive) and 102% (inactive) | 103% (inactive) and 107% (inactive) | 97.6% (inactive) and 98.7% (inactive) | 114% (inactive) and 108% (inactive) | 102% (inactive) and 116% (inactive) | 92.9% (inactive) | 90.3% (inactive) and 81.4% (inactive) | 113% (inactive) and 108% (inactive) | 101% (inactive) | 104% (inactive) and 97.2% (inactive) | 98% (inactive) and 101% (inactive) | 97.7% (inactive) and 108% (inactive) | 108% (inactive) and 110% (inactive) | 108% (inactive) and 116% (inactive) | 117% (inactive) and 116% (inactive) | 107% (inactive) and 99.6% (inactive) | 101% (inactive) and 105% (inactive) | 105% (inactive) and 107% (inactive) | –
3 | COc1ccc(NC(=S)Nc2ccccn2)cc1 | 94.6% (inactive) | 96.5% (inactive) | 100% (inactive) | 93.7% (inactive) | 102% (inactive) | 97.7% (inactive) | 89.3% (inactive) | 83% (inactive) | 91% (inactive) | 90.5% (inactive) | 93% (inactive) | 96.5% (inactive) | 97.7% (inactive) | 110% (inactive) | 106% (inactive) | 97% (inactive) | 101% (inactive) | 99.8% (inactive) | – | –
4 | O=C(/C=C/c1ccccn1)c1ccccc1O | 104% (inactive) and 100% (inactive) | 76% (inactive) and 88.1% (inactive) | 63.7% (inactive) and 88.1% (inactive) | -17.5% (active) and 74.7% (inactive) | 84.4% (inactive) and 55.3% (inactive) | 65.3% (inactive) and 74.2% (inactive) | 34.8% (inactive) and 40% (inactive) | – | 41.5% (inactive) | 4.76% (active) | 2.44% (active) and -0.787% (active) | 54.4% (inactive) and 84.8% (inactive) | 77.1% (inactive) and 92.3% (inactive) | 101% (inactive) and 88.2% (inactive) | 38.1% (inactive) and 66.6% (inactive) | 84.4% (inactive) and 44.9% (inactive) | 87.2% (inactive) | 73.9% (inactive) and 93.4% (inactive) | 111% (inactive) and 113% (inactive) | 13.3% (inactive)
5 | O=C(N/N=C/c1cccc2ccccc12)C1CC1 | 98.6% (inactive) and 115% (inactive) | 72.5% (inactive) and 53% (inactive) | 104% (inactive) and 88.6% (inactive) | 90.1% (inactive) and 102% (inactive) | 131% (inactive) and 121% (inactive) | 127% (inactive) and 110% (inactive) | 108% (inactive) and 90% (inactive) | – | 67.1% (inactive) and 113% (inactive) | 93.6% (inactive) | 85.6% (inactive) and 97.8% (inactive) | 101% (inactive) and 98.5% (inactive) | 122% (inactive) and 100% (inactive) | 101% (inactive) | 118% (inactive) and 107% (inactive) | 113% (inactive) and 112% (inactive) | 109% (inactive) and 98.6% (inactive) | 115% (inactive) and 97.8% (inactive) | – | 88.3% (inactive)
6 | N/C(=N\N=C\c1ccc2c(c1)OCO2)N/N=C\c1ccc2c(c1)OCO2 | 103% (inactive) and 136% (inactive) | 113% (inactive) | 107% (inactive) and 89% (inactive) | 99.5% (inactive) and 77.3% (inactive) | 140% (inactive) and 153% (inactive) | 111% (inactive) and 97.7% (inactive) | 99% (inactive) and 103% (inactive) | 121% (inactive) and 85.9% (inactive) | 95.4% (inactive) and 50.3% (inactive) | -8.73% (active) | 98.5% (inactive) and 67.3% (inactive) | 102% (inactive) and 95% (inactive) | 122% (inactive) and 96.9% (inactive) | 93.8% (inactive) | 112% (inactive) and 96.8% (inactive) | 126% (inactive) and 101% (inactive) | 115% (inactive) and 92.5% (inactive) | 101% (inactive) and 82.6% (inactive) | 118% (inactive) and 111% (inactive) | –
7 | O=[N+]([O-])c1ccc(/C=N\NC(=S)Nc2ccc(F)cc2)cc1 | 91.1% (inactive) and 110% (inactive) | 91.9% (inactive) and 102% (inactive) | 105% (inactive) and 92% (inactive) | 96.9% (inactive) and 102% (inactive) | 109% (inactive) and 107% (inactive) | 86.2% (inactive) and 93.4% (inactive) | 97.1% (inactive) and 106% (inactive) | 119% (inactive) | 86.9% (inactive) and 98.6% (inactive) | 99.7% (inactive) | 100% (inactive) and 85.2% (inactive) | 94.1% (inactive) and 95.3% (inactive) | 115% (inactive) and 94.7% (inactive) | 92.6% (inactive) | 96.8% (inactive) and 99.1% (inactive) | 129% (inactive) and 109% (inactive) | 93.4% (inactive) | 100% (inactive) and 89.8% (inactive) | 98.5% (inactive) and 91.7% (inactive) | –
8 | OC1CCC(Oc2cccc3cnc(Nc4ccc5nc[nH]c5c4)nc23)CC1 (stereo not drawn) | -33.7% (active) and 84.8% (inactive) | -33.9% (active) and 52.7% (inactive) | 10.2% (inactive) and 38.4% (inactive) | 8.29% (active) and 49.1% (inactive) | 6.96% (active) and 46.2% (inactive) | 12.8% (inactive) and 41.9% (inactive) | 13.5% (inactive) and 62.8% (inactive) | -32.6% (active) and 43.1% (inactive) | – | -15.3% (active) and -4.18% (active) | -16.7% (active) and 55% (inactive) | 5.91% (active) and 52.6% (inactive) | 24.2% (inactive) and 41.7% (inactive) | 15.7% (inactive) and 73.9% (inactive) | 19.1% (inactive) and 52.3% (inactive) | 5.57% (active) and 53.7% (inactive) | -7.28% (active) and 15.8% (inactive) | 9.41% (active) and 83.2% (inactive) | 8.38% (active) and 57.4% (inactive) | -14.6% (active) and 15.4% (inactive)
9 | O=C(Nc1ccc(Br)cc1)c1cc(Br)ccc1O | -30.5% (active) and 13.2% (inactive) | 11% (inactive) and 13.6% (inactive) | 6.5% (active) and -10.3% (active) | -12.3% (active) and 0.207% (active) | 9.29% (active) and 1.36% (active) | 9.36% (active) and -2.71% (active) | 5.39% (active) and 10.4% (inactive) | – | 17.4% (inactive) and -33.2% (active) | 1.42% (active) | 16.9% (inactive) and -8.2% (active) | 22.5% (inactive) and 20.5% (inactive) | 30.4% (inactive) and 17.4% (inactive) | 9.76% (active) and 24.8% (inactive) | 13.6% (inactive) | -18.3% (active) and -5.1% (active) | -1.71% (active) and -5.35% (active) | 4.45% (active) and -5.6% (active) | 4.48% (active) and -11.3% (active) | 23.4% (inactive) and 3.66% (active)
